In all, about 320,000 compounds went through this assay and about 740 (0.23%) were called active. About 2% were inconclusive and are not listed. The sample holds actives, similar compounds and a random draw of the others, so the mix is not that of the screen. A number with no mark means an inactive call. The call rests on the fitted dose curve; in most records, active means well fitted activation curve with a large enough effect; inconclusive means small, poorly fitted or top-dose-only effect; inactive means no such curve, though single readings can be large or run the other way.
Assay: qHTS Assay for Small Molecule Inhibitors of Mitochondrial Division or Activators of Mitochondrial Fusion; further: nearly all actives have a fitted effect of over 45% in size; on growth rescue (activation): % of control where 0% means no effect
Details: S. cerevisiae fusion-defective mutant growth rescue, CellTiterGlo 48 h; series mostly up to 46.1 µM; growth rescue (activation): at the top concentration
Excerpt: NIH Chemical Genomics Center [NCGC] NIH Molecular Libraries Probe Production centers Network [MLPCN] MLPCN Grant: MH081279-01 Assay Submitter (PI): Jodi M. Nunnari NCGC Assay Overview: The budding yeast S. cerevisiae is a powerful system to study mitochondrial fusion. Unlike other organisms, yeast cells without functional mitochondrial DNA (mtDNA) can be propagated and studied as long as they maintain a mitochondrial compartment and are provided with a fermentable carbon source. When mitochondrial fusion is blocked in yeast, mitochondrial tubules rapidly fragment and division continues unopposed. Under conditions where fusion is compromised in mammalian cells, nearly identical changes in mitochondrial structure have been observed. Thus, these findings indicate that steady state mitochondrial structure in cells is a characteristic and specific indicator of fusion activity. Mounting evidence has pointed to a connection between mitochondrial dynamics and apoptosis in mammalian cells. These studies indicate that in mammalian cells mitochondrial dynamics are more integrated into cellular processes than in yeast cells and have evolved not only to distribute the organelle but also to aid in the regulation of cellular homeostasis. Mitochondrial fusion proteins attenuate apoptosis by inhibiting the release of cytochrome c from mitochondria, in part by controlling cristae structures. Thus, small molecules that inhibit mitochondrial […] may promote apoptosis and potentially act as novel chemotherapeutics and stimulation of apoptosis has become an attractive target of anti-cancer therapies. To identify inhibitors of mitochondrial division, we exploit the growth phenotypes of mitochondrial fusion-defective mutants. The temperature sensitive fusion alleles, such as fzo1-1 and mgm1-5, cause mitochondrial membranes to fragment in cells under non-permissive conditions and cells lose mtDNA, and are unable to grow in the presence of non-fermentable carbon source glycerol. Inhibiting mitochondrial division rescues growth. We have developed and optimized a luminescence cell viability assay in 1536 well format for the identification of inhibitors in the yeast mitochondrial fusion-defective assay.
The yeast glycerol stocks where kindly supplied by the laboratory of Dr. Jodi Nunnari, University of California, Davis. All yeast glycerol stock solutions were stored in single use aliquots at -80C. The CellTiterGlo luminescence reagent, containing luciferase and luciferin, were purchased from Promega, and the reagents were stored according to manufacturer's instructions. The Buffer components for the YPEG yeast growth medium were purchased from Sigma-Aldrich (St. Louis, MO). YPEG growth medium: 1% (w/v) yeast extract, 2% (w/v) Bacto-peptone, 3% Ethanol, 3% glycerol, 0.4mM Tryptophan, 0.36mM Adenine. qHTS Assay Protocol: 1.#Dispense 2.5 ul yeast growth medium per 1536 well plate. 2.#Transfer 23 nl per well of compound to plate. 3.#Dispense 2.5 ul yeast solution at appropriate seeding density per well. 4.#Incubate for 48 hours at 37C. 5.#Dispense 5 ul of CellTiterGlow solution per well. 6.#Incubate at ambient for 10 minutes. 7.#Read using bio-luminescence protocol on Viewlux.
Potency means the concentration at half of the fitted maximal effect.

Structure (SMILES) | growth rescue (activation) | Potency
CCCC1=Nc2cc(C(=O)NCc3ccco3)ccc2Sc2ccccc21 | – | 31.6 µM (active)
O=C(Nc1ccccc1-c1ccccc1)c1ccccc1[N+](=O)[O-] | 2.36% | –
Cc1ccc(C(CNC(=O)Nc2cccc(C)c2)N2CCN(C)CC2)cc1 (stereo unspecified) | -11.5% | –
COCCCNC(=O)c1ccc(CNS(=O)(=O)c2ccc(NC(C)=O)cc2)cc1 | – | 0.631 µM (active)
NC(=O)C1CCN(Cc2nc3c(Br)cc(Br)cc3c(=O)[nH]2)CC1 | 1.78% | –
Cc1cccc(NC(c2cccc(F)c2)c2ccc3ccc(C)nc3c2O)n1 (stereo unspecified) | 2.76% | –
COc1ccccc1NC(=O)c1cc(S(=O)(=O)NCCc2ccccc2)ccc1F | -4.24% | –
Cc1csc(OCC(=O)Nc2ccc(C)c(C)c2)n1 | 5.43% | –
CCOc1ccc(/C(O)=C2\C(=O)C(=O)N(c3ccc(OC)cc3)C2c2ccccc2[N+](=O)[O-])cc1 (stereo unspecified) | -5.38% | –
COc1ccccc1CN1CCCC(N2CCN(c3ccc(F)cc3)CC2)C1 (stereo unspecified) | -2.15% | –
CCCC(C)NC(=O)C1CCN(C(=O)C2CC(=O)N(c3ccc(C)cc3)C2)CC1 (stereo unspecified) | -4.72% | –
Cc1ccsc1/C=C1\SC(N2CCOCC2)=NC1=O | 1.79% | –
O=C(C(NS(=O)(=O)c1cccc2nsnc12)c1ccccc1)N1CCN(c2ccccc2)CC1 (stereo unspecified) | – | 17.8 µM (active)
COCCNC(=S)N/N=C/c1c(C)[nH]c2ccccc12 | -4.82% | –
CC1CN/C(=C\C(=O)c2ccc(Br)cc2)C(=O)N1 (stereo unspecified) | – | 12.6 µM (active)
CCCC(O)(CCC)C(=O)NN(C(=O)CCl)c1cccc(C)c1 | 2.11% | –
Cn1c(=O)c2c(n3c4ccccc4nc13)NC(=O)CC2c1cccc(Cl)c1 (stereo unspecified) | -2.06% | –
Cc1c(C(=O)N2CCCc3ccccc32)sc2nc(-c3ccccc3)cn12 | 8.21% | –
CCc1ccc(Nc2ncc3c(n2)CC(c2ccco2)CC3=O)cc1 (stereo unspecified) | – | 11.2 µM (active)
O=C(O)CCN(Cc1ccccc1)S(=O)(=O)c1c(Cl)cccc1Cl | 22.5% | –
CC1CC2C3CCC4=CC(=O)C=C[C@]4(C)[C@@]3(F)[C@@H](O)C[C@]2(C)[C@@]1(O)C(=O)CO (stereo partly specified) | -2.79% | –
CN(C)C(=O)c1ccc(NC(=O)c2ccccc2-c2ccccc2)cc1 | -1.29% | –
O=C(C(NS(=O)(=O)c1cccc2nsnc12)c1ccccc1)N1CCN(c2ccccn2)CC1 (stereo unspecified) | 8.47% | –
COc1ccc([C@H]2CC(=O)C=C(c3ccc(C)cc3)C2)cc1 | 25.8% | –
Cc1ccc(NC(=O)Cn2nnc3sc4c(c3c2=O)CCC(C)C4)cc1 (stereo unspecified) | -0.959% | –
O=C(NC1CCCC1)C1CC(=O)N(c2ccc(F)cc2)C1 (stereo unspecified) | 0.703% | –

Structure (SMILES) | growth rescue (activation) | Potency
Cc1ccc(O)c(CNc2nc3ccccc3n2C)c1 | -1.24% | –
CC(C)Nc1ncnc2c1nnn2Cc1ccccc1 | 2.53% | –
Clc1ccc(C2[C@H]3CN(CC4CCCCC4)[C@H](c4ccccc4)C34CC2(c2cccnc2)C4)cn1 (stereo partly specified) | 4.84% | –
CC(C)OC(=O)c1c(NC(=O)c2ccco2)sc2c1CCCC2 | 0.828% | –
C=CCNC(=O)CCCC(=O)NCC=C | 1.64% | –
CCC(=O)c1ccc(OCC(=O)Nc2ccc(N3CCCCC3)cc2)cc1 | 0.121% | –
CC1(C)C/C(=C(/C#N)C(N)=O)CCO1 | -4.67% | –
CN(C)/C=C1/Nc2ccccc2C1=O | -0.406% | –
C[C@H](NC(=O)c1ccccc1)C(=O)OCC(=O)c1c[nH]c2ccccc12 | -0.566% | –
O=C(CO/N=C/c1ccc(OC(F)F)cc1)NCc1ccc(F)cc1 | – | 6.31 µM (active)
Cc1cccc(C(=O)Nc2ccc(-c3nc4ncccc4o3)cc2C)c1 | -9.84% | –
C[C@H](NC(=O)C1CC(=O)N(c2ccc3c(c2)OCCO3)C1)C(=O)N1CCC(C(=O)O)CC1 (stereo partly specified) | 0.693% | –
O=C(C1CCCN(S(=O)(=O)c2ccccc2)C1)N1CCN(c2ccc(F)cc2)CC1 (stereo unspecified) | – | 3.98 µM (active)
CC(C)C(=O)Nc1ccc2c3c(cccc13)CC2 | -2.47% | –
O=C(N/C(=C\c1ccc([N+](=O)[O-])cc1)C(=O)N1CCCCC1)c1ccco1 | 5.8% | –
COc1ccc(Nc2nc(-c3cccnc3)nc3ccccc23)cn1 | 12.2% | –
O=C(NCCCCCCCCCNC(=O)C(F)(F)F)C(F)(F)F | 3.56% | –
Cc1c(C(=O)N2CCCc3ccccc32)oc2ccccc12 | 13.2% | –
COc1ccc(Nc2ncnc3ccc(Br)cc23)c(OC)c1 | 2.1% | –
CN(c1ccccc1)S(=O)(=O)c1cc(C(=O)OCC(=O)N2CCN(C(=O)c3ccco3)CC2)ccc1Cl | 5.81% | –
COc1cccc(C(=O)NCCS(=O)(=O)NCC2CCCO2)c1 (stereo unspecified) | -4.41% | –
O=C(COC(=O)c1ccccc1)c1ccc2c(c1)OCCO2 | 6.73% | –
CSCCC(NC(=O)c1ccco1)C(=O)Nc1cc(C)ccn1 (stereo unspecified) | 7.61% | –
COc1cccc(/C=C2\Sc3ccc(C(=O)NCC4CCCO4)cc3N(C)C2=O)c1 (stereo unspecified) | – | 17.8 µM (active)
O=C(NCCc1ccc(Cl)cc1)c1cccc(N2CCCC2=O)c1 | -2.8% | –

Reference: PubChem BioAssay AID485298 (National Center for Advancing Translational Sciences (NCATS), 2010)
